About 30 (0.07%) of roughly 44,000 compounds were called active. Roughly 1% stayed inconclusive and do not appear here. No stated cut-off is given here; in the data, active means inhibition above about 54% (passing the limit was not always enough); inconclusive means no clear call, values can overlap the other calls. The list comes from a sample in which actives are over-represented; it also holds similar structures and randomly drawn compounds.
Molecular target: Histone-lysine N-methyltransferase NSD2 (Homo sapiens) (UniProt O96028)
Sequence (O96028 whole entry, looked up): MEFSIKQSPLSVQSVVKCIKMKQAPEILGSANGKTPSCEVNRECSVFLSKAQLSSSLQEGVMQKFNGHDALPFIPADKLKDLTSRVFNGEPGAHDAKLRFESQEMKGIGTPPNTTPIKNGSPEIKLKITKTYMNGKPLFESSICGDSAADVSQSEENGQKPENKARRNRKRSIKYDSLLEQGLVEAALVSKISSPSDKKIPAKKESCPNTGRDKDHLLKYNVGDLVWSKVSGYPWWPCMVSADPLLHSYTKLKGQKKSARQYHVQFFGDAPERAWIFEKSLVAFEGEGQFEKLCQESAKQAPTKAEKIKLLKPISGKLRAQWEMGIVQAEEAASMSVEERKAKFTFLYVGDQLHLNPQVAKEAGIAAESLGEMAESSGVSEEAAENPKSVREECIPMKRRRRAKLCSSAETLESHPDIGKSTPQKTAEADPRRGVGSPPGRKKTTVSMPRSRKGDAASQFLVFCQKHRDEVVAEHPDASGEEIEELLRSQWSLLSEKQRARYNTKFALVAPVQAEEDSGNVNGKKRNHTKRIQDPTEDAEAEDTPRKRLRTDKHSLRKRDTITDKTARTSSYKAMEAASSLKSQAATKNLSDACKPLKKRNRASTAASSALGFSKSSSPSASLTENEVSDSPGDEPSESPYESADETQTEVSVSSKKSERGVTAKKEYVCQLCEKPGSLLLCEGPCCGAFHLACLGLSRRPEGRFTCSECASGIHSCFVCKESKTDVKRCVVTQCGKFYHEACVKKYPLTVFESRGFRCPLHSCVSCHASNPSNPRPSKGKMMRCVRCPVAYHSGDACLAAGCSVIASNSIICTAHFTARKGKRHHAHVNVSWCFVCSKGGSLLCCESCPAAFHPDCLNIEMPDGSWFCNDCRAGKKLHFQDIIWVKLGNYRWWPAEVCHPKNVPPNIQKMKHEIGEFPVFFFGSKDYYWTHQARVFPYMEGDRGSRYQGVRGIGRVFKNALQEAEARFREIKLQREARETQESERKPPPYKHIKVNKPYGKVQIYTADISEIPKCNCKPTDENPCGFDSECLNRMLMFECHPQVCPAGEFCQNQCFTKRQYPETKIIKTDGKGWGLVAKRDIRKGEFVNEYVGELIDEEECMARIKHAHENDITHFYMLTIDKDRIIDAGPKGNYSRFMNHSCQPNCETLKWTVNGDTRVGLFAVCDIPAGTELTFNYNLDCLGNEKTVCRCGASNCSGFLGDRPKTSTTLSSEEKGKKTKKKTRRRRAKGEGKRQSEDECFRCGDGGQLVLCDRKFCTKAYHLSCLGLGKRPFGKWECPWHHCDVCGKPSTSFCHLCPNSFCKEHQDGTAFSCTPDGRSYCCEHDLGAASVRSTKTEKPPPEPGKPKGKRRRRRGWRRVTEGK
Experiment: inhibitors of human NSD2, primary screen, biochemical, plate reader, single point (AID 624260);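 further: inhibitors reduce the monomethyl H3K36 fluorescence signal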
Conditions: NSD2-SET H3K36me1 DELFIA fluorescence, at 12.5 µM, stronger effect = higher value

inhibition, inactive:
O=C(C[C@H]1C[C@@H]2c3cc(NC(=O)CC4CC4)ccc3O[C@@H]2[C@@H](CO)O1)NCc1cc(F)ccc1F 9.35%
C[C@@H]1CN([C@H](C)CO)C(=O)c2cc(NC(=O)C3CCCCC3)ccc2O[C@@H](C)CCCCO[C@H]1CN(C)S(C)(=O)=O -14.3%
C[C@H]1CN([C@@H](C)CO)S(=O)(=O)c2ccc(Br)cc2O[C@H]1CN(C)C(=O)C1CC1 6.22%
C[C@@H]1CN([C@H](C)CO)C(=O)c2cc(C3=CCCCC3)cnc2O[C@@H]1CN(C)C(=O)c1ccc2c(c1)OCO2 -0.482%
COCC#Cc1ccc2c(c1)O[C@@H](CN(C)Cc1cccnc1)[C@@H](C)CN([C@H](C)CO)S2(=O)=O 5.56%
C[C@@H]1CN([C@H](C)CO)C(=O)c2cc(-c3ccc(F)cc3)cnc2O[C@@H]1CN(C)C(=O)C1CCC1 8.32%
C[C@H](O)C#Cc1ccc2c(c1)O[C@@H](CN(C)C(=O)C1CC1)[C@H](C)CN([C@H](C)CO)S2(=O)=O 3.98%
C[C@@H]1CN([C@@H](C)CO)C(=O)c2cc(-c3cccc(F)c3)cnc2O[C@@H]1CN(C)Cc1ccccc1 -9.63%
Cc1noc(C)c1NC(=O)N(C)C[C@@H]1Oc2ccc(NC(=O)Nc3cccc4ccccc34)cc2CC(=O)N([C@@H](C)CO)C[C@H]1C -4.68%
COc1ccc(S(=O)(=O)N[C@@H]2C=C[C@@H](CC(=O)N3CCc4ccccc4C3)O[C@@H]2CO)cc1 3.25%
C[C@@H]1CN([C@H](C)CO)S(=O)(=O)c2ccc(/C=C/c3ccccc3)cc2O[C@@H]1CN(C)Cc1ccccc1 9.82%
C[C@@H]1CN([C@H](C)CO)S(=O)(=O)c2ccc(C#CCN(C)C)cc2O[C@H]1CN(C)C(=O)CC1CC1 2.71%
Cc1ccc(-c2cnc3c(c2)C(=O)N([C@H](C)CO)C[C@@H](C)[C@H](CN(C)Cc2ccccc2C(=O)O)O3)cc1 12.9%
C[C@@H]1CN([C@@H](C)CO)S(=O)(=O)c2ccc(C#CCN(C)C)cc2O[C@@H]1CN(C)S(=O)(=O)c1cccc(F)c1 -0.392%
COc1cccc(CNC(=O)C[C@H]2CC[C@@H](NC(=O)C3CCC3)[C@@H](CO)O2)c1 2.46%
COc1ccc(NC(=O)N(C)C[C@@H]2Oc3ccc(NC(=O)Cc4cn(C)c5ccccc45)cc3CC(=O)N([C@@H](C)CO)C[C@H]2C)cc1 -6.14%
C[C@@H]1CCCCO[C@@H](CN(C)C(=O)Cc2ccccc2)[C@H](C)CN([C@@H](C)CO)C(=O)c2cc(NC(=O)Nc3ccc4c(c3)OCO4)ccc2O1 -3.09%
C[C@H](CO)N1C[C@H](C)[C@@H](CN(C)C(=O)C2CC2)Oc2cc(-c3cccc(C#N)c3)ccc2S1(=O)=O -3.58%
Cc1ccccc1S(=O)(=O)N(C)C[C@@H]1OCc2ccccc2-c2c(n(C)c3ccccc23)C(=O)N([C@H](C)CO)C[C@H]1C -9.38%
C[C@@H]1CN([C@@H](C)CO)C(=O)c2cccc(N(C)C)c2O[C@@H]1CN(C)S(=O)(=O)c1ccccc1 2.66%
C[C@H](CO)N1C[C@H](C)[C@H](CN(C)Cc2ccncc2)Oc2cc(-c3cncnc3)ccc2S1(=O)=O -4.69%
O=C(C[C@H]1C=C[C@H](NC(=O)CN2CCOCC2)[C@@H](CO)O1)NCc1cccc(F)c1 -94.1%
C[C@H](CO)N1C[C@H](C)[C@@H](CN(C)Cc2ccccc2)OCCCC[C@H](C)Oc2ccc(NC(=O)Cc3ccccc3)cc2C1=O -3.29%
CCC(=O)N(C)C[C@@H]1Oc2ncc(C3=CCCC3)cc2C(=O)N([C@H](C)CO)C[C@@H]1C -1.76%
